Assay outcomes: PubChem BioAssay, Buhrlage Lab, Dana-Farber Cancer Institute and Novartis Institutes for BioMedical Research (Cambridge, Mass)
A selection: hits, their analogues and other compounds. The true share with any hit is near 1.8%.
USP7 block = human USP7 deubiquitinase inhibition; Q93009; purified USP7, Ub-rhodamine cleavage fluorescence; inhibition, % at 20 µM; 0.3% of 47,000 active; AID 1645854
OTUD3 block = human OTUD3 deubiquitinase inhibition | purified OTUD3, Ub-rhodamine fluorescence, 2 h | inhibition, % at 25 µM | 0.7% of 47,000 active | AID 1645858
UCHL1 inh = blocks human UCHL1 ubiquitin-rhodamine cleavage; purified UCHL1, Ub-rhodamine cleavage fluorescence; inhibition, % at 20 µM; 0.2% of 47,000 active; AID 1645859
USP10 block = human USP10 deubiquitinase inhibition. purified USP10, Ub-rhodamine fluorescence, 60 min. Q14694. AID 1645856. 1.1% of 47,000 active. inhibition, % at 20 µM
Active calls of the source: *. Rule as the data show it: active = inhibition above about 30%; inactive = the rest.

SMILES	USP7 block	OTUD3 block	UCHL1 inh	USP10 block
Cc1ccc(NC(=O)Cn2c(=O)n(-c3ccc(CC(=O)NCc4ccco4)cc3)c(=O)c3sccc32)c(C)c1	19.6	-2.0	3.6	43.9*
O=C(O)c1ccccc1C(=O)Nc1ccc(SC(C(=O)Nc2ccccc2Cl)c2ccccc2)cc1 (stereo not given)	-2.1	9.1	3.7	49.3*
CN(C)c1nc2c(cc1C(=O)N1CCCC1)CCN(c1ncc(F)cn1)CC2	-14.1	-0.8	1.1	-2.3
Cc1ccc(C)c(NC(=O)CCc2nc(CSc3nc4ccccc4o3)no2)c1	1.0	39.3*	3.4	1.6
O=S(=O)(Nc1ccc(Oc2ncnc3cc(Cl)ccc23)nc1)c1ccc(S(=O)(=O)c2ccccc2)s1	15.6	-10.7	3.4	45.4*
Cc1cc(C)c(NC(=O)Cn2c(=O)n(CCC(=O)NCc3ccc4c(c3)OCO4)c(=O)c3sccc32)c(C)c1	30.3*	33.9*	7.7	56.9*
Cc1nc(C2COCCN2C(=O)c2cc(C(C)(C)C)[nH]n2)cc(=O)[nH]1 (stereo not given)	-0.8	-8.7	37.3*	2.3
c1cc(-c2noc(COC3CCN(Cc4ccoc4)CC3)n2)ccn1	-3.1	-1.1	-3.3	0.0
CCc1nc(-c2ccc3c(c2)nnn3CCN2CCCCC2)no1	-12.5	-2.0	2.4	-1.8
COc1cc(-c2ccccc2)c(O)c(O)c1-c1ccccc1	61.2*	91.2*	36.4*	67.4*
O=C(Nc1ccccc1C(=O)O)c1ccc(CSCc2ccccc2)cc1	-34.0	20.6	5.9	51.1*
O=C(Nc1ccccc1-c1nc2ccccc2[nH]1)c1ccc(Br)cc1	2.2	-4.4	-3.0	4.1
Cc1ccc(-c2cn3ccsc3n2)cc1	-2.0	-1.2	-0.3	0.4
CCOc1ccc(CC(=O)Nc2ccc(-c3nc4cccnc4s3)cc2)cc1	-0.5	-64.9	-2.3	-6.9
Cc1ccc(NC(=O)Nc2ccc(C)n(CC(=O)Nc3ccc(C)cc3C)c2=O)cc1	37.4*	74.4*	0.3	63.1*
CCOc1ccc(CN2C(=O)c3ccccc3C2C(=O)NCc2ccccc2OC)cc1 (stereo not given)	6.5	14.4	3.3	1.2
COc1cc2c(=O)n(CCC(=O)NCc3ccco3)c(=O)n(CC(=O)Nc3c(C)cccc3C)c2cc1OC	9.2	50.4*	7.6	-2.8
CCCCCC1OC(=O)c2c(C)cccc2Oc2ccc(O)c(CO)c2/C=C/C1O (stereo not given)	-15.2	20.1	13.8	11.9
CN1[C@@H](CCC(=O)N2CCc3ccccc32)CNC(=O)[C@@H]2[C@H]1CCN2Cc1ccccn1	-1.2	2.2	-3.1	-2.2
CSc1ncccc1C(=O)Nc1ccnn1Cc1ccccc1	2.8	-4.7	0.4	1.3
Cc1cccc(NC(=O)Nc2ccc(C)n(CC(=O)Nc3ccccc3)c2=O)c1	4.2	-16.3	-2.5	13.1
Cc1cccc(NC(=O)CN2C(=O)CC(c3ccccc3)=Nc3ccccc32)c1C	3.2	9.3	-1.1	17.2
Cc1cc(N2CCC(c3c(C(=O)N(C)C)sc4ccccc34)C2)nc(C)n1 (stereo not given)	-1.1	-5.5	-2.9	-1.8
O=C(CSc1ccc(-c2cccc([N+](=O)[O-])c2)nn1)Nc1cccc(F)c1	27.6	5.2	6.9	46.2*
COc1ccc(CC(=O)Nc2nc3c(s2)CCC3)cc1	-1.2	4.6	3.1	-0.7
SMILES	USP7 block	OTUD3 block	UCHL1 inh	USP10 block
O=C(Nc1ccc(-c2cn3ccsc3n2)cc1)c1ccc(Cl)c([N+](=O)[O-])c1	54.2*	24.4	11.1	67.0*
COc1ccc2c(CNCCC3=CCCCC3)c(C(=O)O)n(Cc3ccc(F)cc3)c2c1	-112.2	6.8	4.1	10.2
CCOc1ccc(NC(=O)Cn2c(=O)n(CCCCCC(=O)NCc3ccc(F)cc3)c(=O)c3sccc32)cc1	28.5	31.9*	6.4	50.7*
Cc1nc(SCC(=O)Nc2ccc(S(N)(=O)=O)cc2)c2cnn(-c3ccccc3)c2n1	2.9	-30.3	4.1	41.4*
COc1ccccc1N1CCN(C(=O)c2ccc3c(=O)n(CCc4ccccc4)c(=O)[nH]c3c2)CC1	6.8	5.2	5.6	40.2*
Cc1ccc2c(CNCCC3=CCCCC3)c(C(=O)O)n(C)c2c1	1.0	0.0	-0.2	71.7*
CC(NC(=O)c1ccc(-c2nnc(-c3ccccc3)o2)cc1)c1ccc(S(C)(=O)=O)cc1 (stereo not given)	8.7	35.7*	5.8	4.5
COc1cc2c(=O)n(CC3CCCO3)c(=O)n(CC(=O)c3ccc4c(c3)OCO4)c2cc1OC (stereo not given)	-5.0	-1.9	-2.7	32.7*
Cc1ccc(NC(=O)Cn2c(=O)n(CC(=O)NCc3ccco3)c(=O)c3ccccc32)cc1C	-2.4	40.9*	-7.0	21.1
